The first experiment deals with T1, SPDEF (Homo sapiens, UniProt O95238 1-335).
T1 sequence: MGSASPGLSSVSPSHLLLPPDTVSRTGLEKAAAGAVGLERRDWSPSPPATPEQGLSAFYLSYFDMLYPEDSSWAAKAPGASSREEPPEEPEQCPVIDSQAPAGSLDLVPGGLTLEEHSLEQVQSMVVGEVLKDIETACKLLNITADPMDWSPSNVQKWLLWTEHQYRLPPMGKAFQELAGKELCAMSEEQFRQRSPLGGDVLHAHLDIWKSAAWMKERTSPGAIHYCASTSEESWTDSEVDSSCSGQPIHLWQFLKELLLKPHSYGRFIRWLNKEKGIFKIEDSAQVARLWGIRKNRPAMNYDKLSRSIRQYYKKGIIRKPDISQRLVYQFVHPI
Nature of the experiment: DAPPL (digital affinity profiling via proximity ligation, sequencing); 10 mM Tris-HCl pH 7.5, 50 mM NaCl, 1 mM DTT, 4% glycerol, room temperature, 30 min; GST-TFs on glutathione beads, 16-mer random dsDNA library, 0.1% formaldehyde crosslink after washing; high values mean tight binding. To be noted: protein: recombinant; tags: N-terminal GST; dsDNA, one strand shown. Summed up: (§1)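 Pools were built from human transcription factors expressed in yeast as GST fusions, captured on glutathione beads and DNA-barcoded, along with a tag-only sample. Incubation with 200 nmole of a 16-mer random double-stranded DNA library lasted 30 min at room temperature in Tris/NaCl/DTT/glycerol buffer, and was followed by washing, 0.1% formaldehyde crosslinking, proximity ligation, PCR amplification and Illumina NextSeq500 sequencing. Binding signal is the quotient of each hexamer's read frequency for a factor and its frequency for the tag-only sample.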
Consider TCCCAG, for which the binding signal was 1.07 fold enrichment (6-mer frequency, TF over GST control).

For the sequence TTGGCT, the binding signal is 1.11 fold enrichment (6-mer frequency, TF over GST control).

On to TAGGTC, for which the binding signal is 1.05 fold enrichment (6-mer frequency, TF over GST control).

As for TAGTAA, the binding signal is 1.02 fold enrichment (6-mer frequency, TF over GST control).

Regarding CACCAA, the binding signal was 1.03 fold enrichment (6-mer frequency, TF over GST control).

Take CTACAG: the binding signal is 1.09 fold enrichment (6-mer frequency, TF over GST control).

In the case of TCTGGG, the binding signal was 1.07 fold enrichment (6-mer frequency, TF over GST control).

In the next experiment the target is T2, ETV7 (Homo sapiens, UniProt Q9Y603 1-341).
T2 sequence: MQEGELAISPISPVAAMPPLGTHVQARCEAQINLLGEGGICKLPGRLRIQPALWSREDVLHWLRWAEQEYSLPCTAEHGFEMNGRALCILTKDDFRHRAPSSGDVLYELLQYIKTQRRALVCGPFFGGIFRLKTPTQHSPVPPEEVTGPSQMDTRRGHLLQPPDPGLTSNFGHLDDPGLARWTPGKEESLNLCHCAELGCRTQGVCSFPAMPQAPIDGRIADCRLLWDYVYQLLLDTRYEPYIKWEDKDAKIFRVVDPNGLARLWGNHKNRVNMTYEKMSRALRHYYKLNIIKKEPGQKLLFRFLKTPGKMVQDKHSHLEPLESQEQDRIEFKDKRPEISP
The description is as above. The following applies: protein: recombinant; tags: N-terminal GST; dsDNA, one strand shown. Summed up:
as §1
For the sequence TCCCAG, the binding signal is 1.16 fold enrichment (6-mer frequency, TF over GST control).

Regarding TTGGCT, the binding signal was 1.07 fold enrichment (6-mer frequency, TF over GST control).

Consider CGATGA, for which the binding signal is 1.13 fold enrichment (6-mer frequency, TF over GST control).

Regarding GCGTTT, the binding signal was 1.12 fold enrichment (6-mer frequency, TF over GST control).

As to TTCGGC, the binding signal was 1.19 fold enrichment (6-mer frequency, TF over GST control).

As for TAGGTC, the binding signal is 1.11 fold enrichment (6-mer frequency, TF over GST control).

Turning to GTATGG, the binding signal is 1.02 fold enrichment (6-mer frequency, TF over GST control).

Regarding AGCTGC, the binding signal was 1.16 fold enrichment (6-mer frequency, TF over GST control).

With AGCCTA, the binding signal was 1.13 fold enrichment (6-mer frequency, TF over GST control).

For AACCCA, the binding signal is 1.14 fold enrichment (6-mer frequency, TF over GST control).

For ACTCGC, the binding signal is 1.09 fold enrichment (6-mer frequency, TF over GST control).

TATCAA: the binding signal was 1.09 fold enrichment (6-mer frequency, TF over GST control).

In the case of AAGCAA, the binding signal is 1.05 fold enrichment (6-mer frequency, TF over GST control).

In the case of TGCGCG, the binding signal was 1.23 fold enrichment (6-mer frequency, TF over GST control).

GAAAAA: the binding signal is 1.16 fold enrichment (6-mer frequency, TF over GST control).

As for CGATCA, the binding signal was 1.08 fold enrichment (6-mer frequency, TF over GST control).

On to GCGCCT, for which the binding signal is 1.06 fold enrichment (6-mer frequency, TF over GST control).

Turning to ATCATT, the binding signal was 1.01 fold enrichment (6-mer frequency, TF over GST control).

CATGGG: the binding signal was 1.03 fold enrichment (6-mer frequency, TF over GST control).

Take TAGTAA: the binding signal is 1.16 fold enrichment (6-mer frequency, TF over GST control).

In the case of AAGCCC, the binding signal is 1.01 fold enrichment (6-mer frequency, TF over GST control).

For GTCCAC, the binding signal is 1.01 fold enrichment (6-mer frequency, TF over GST control).

Consider GCACTG, for which the binding signal was 1.11 fold enrichment (6-mer frequency, TF over GST control).

For the sequence CTGGCC, the binding signal is 1.03 fold enrichment (6-mer frequency, TF over GST control).

For GCCGAT, the binding signal was 1.12 fold enrichment (6-mer frequency, TF over GST control).

Consider ATCGCA, for which the binding signal was 1.03 fold enrichment (6-mer frequency, TF over GST control).

With GAATCT, the binding signal is 1.03 fold enrichment (6-mer frequency, TF over GST control).

With TCTGGG, the binding signal is 1.07 fold enrichment (6-mer frequency, TF over GST control).

On to TCTAGG, for which the binding signal was 1.16 fold enrichment (6-mer frequency, TF over GST control).

The next experiment addresses T3, ELF5 (Homo sapiens, UniProt Q9UKW6-2 1-255).
T3 sequence: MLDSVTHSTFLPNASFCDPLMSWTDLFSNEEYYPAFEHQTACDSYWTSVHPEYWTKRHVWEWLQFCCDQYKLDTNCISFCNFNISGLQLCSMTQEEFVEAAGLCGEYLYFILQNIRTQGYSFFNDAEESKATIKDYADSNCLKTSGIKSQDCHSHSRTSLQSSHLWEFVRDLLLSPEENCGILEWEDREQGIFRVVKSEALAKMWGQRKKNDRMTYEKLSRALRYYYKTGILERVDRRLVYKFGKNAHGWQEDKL
The experiment is described as above. The following applies: protein: recombinant; tags: N-terminal GST; dsDNA, one strand shown. In outline:
as §1
As for TCCCAG, the binding signal was 1.12 fold enrichment (6-mer frequency, TF over GST control).

For the sequence CGATGA, the binding signal is 1.01 fold enrichment (6-mer frequency, TF over GST control).

Regarding GCCCCC, the binding signal was 1.04 fold enrichment (6-mer frequency, TF over GST control).

In the case of GCGTTT, the binding signal was 1.12 fold enrichment (6-mer frequency, TF over GST control).

Consider TTCGGC, for which the binding signal is 1.01 fold enrichment (6-mer frequency, TF over GST control).

On to TAGTCT, for which the binding signal was 1.04 fold enrichment (6-mer frequency, TF over GST control).

TAGGTC: the binding signal was 1.02 fold enrichment (6-mer frequency, TF over GST control).

Turning to GTATGG, the binding signal is 1.03 fold enrichment (6-mer frequency, TF over GST control).

On to AGCTGC, for which the binding signal was 1.06 fold enrichment (6-mer frequency, TF over GST control).

Regarding AACCCA, the binding signal is 1.05 fold enrichment (6-mer frequency, TF over GST control).

As to ACTCGC, the binding signal is 1.08 fold enrichment (6-mer frequency, TF over GST control).

With AAGCAA, the binding signal was 1.03 fold enrichment (6-mer frequency, TF over GST control).

Turning to TGCGCG, the binding signal was 1.01 fold enrichment (6-mer frequency, TF over GST control).

With GAAAAA, the binding signal was 1.22 fold enrichment (6-mer frequency, TF over GST control).

Take GCGCCT: the binding signal was 1.04 fold enrichment (6-mer frequency, TF over GST control).

With AACGCC, the binding signal was 1.01 fold enrichment (6-mer frequency, TF over GST control).

On to CATGGG, for which the binding signal was 1.04 fold enrichment (6-mer frequency, TF over GST control).

As to TAGTAA, the binding signal was 1.04 fold enrichment (6-mer frequency, TF over GST control).

AAGCCC: the binding signal is 1.02 fold enrichment (6-mer frequency, TF over GST control).

For AGCCCC, the binding signal is 1.01 fold enrichment (6-mer frequency, TF over GST control).

Consider CACCAA, for which the binding signal is 1.03 fold enrichment (6-mer frequency, TF over GST control).

For the sequence CTGGCC, the binding signal was 1.01 fold enrichment (6-mer frequency, TF over GST control).

As for CTACAG, the binding signal is 1.08 fold enrichment (6-mer frequency, TF over GST control).

CTATAG: the binding signal was 1.05 fold enrichment (6-mer frequency, TF over GST control).

For GAATCT, the binding signal was 1.07 fold enrichment (6-mer frequency, TF over GST control).

Take TCTGGG: the binding signal is 1.08 fold enrichment (6-mer frequency, TF over GST control).

Turning to TCTAGG, the binding signal was 1.07 fold enrichment (6-mer frequency, TF over GST control).

The target of another experiment is T4, ETV3 (Homo sapiens, UniProt P41162-2 1-143).
T4 sequence: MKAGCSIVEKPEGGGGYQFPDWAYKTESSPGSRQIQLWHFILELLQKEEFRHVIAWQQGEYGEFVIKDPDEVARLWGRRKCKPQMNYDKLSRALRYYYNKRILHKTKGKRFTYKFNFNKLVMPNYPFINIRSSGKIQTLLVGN
The experiment is described as above. To be noted: protein: recombinant; tags: N-terminal GST; dsDNA, one strand shown. Summed up: as §1
Regarding TCCCAG, the binding signal is 1.07 fold enrichment (6-mer frequency, TF over GST control).

Consider TTGGCT, for which the binding signal was 1.06 fold enrichment (6-mer frequency, TF over GST control).

On to GCCCCC, for which the binding signal is 1.21 fold enrichment (6-mer frequency, TF over GST control).

As to GCGTTT, the binding signal was 1.19 fold enrichment (6-mer frequency, TF over GST control).

Consider TTCGGC, for which the binding signal is 1.13 fold enrichment (6-mer frequency, TF over GST control).

On to TAGTCT, for which the binding signal is 1.12 fold enrichment (6-mer frequency, TF over GST control).

Regarding TAGGTC, the binding signal is 1.04 fold enrichment (6-mer frequency, TF over GST control).

As for ACCGAA, the binding signal is 1.02 fold enrichment (6-mer frequency, TF over GST control).

As to AGCTGC, the binding signal was 1.16 fold enrichment (6-mer frequency, TF over GST control).

Take AGCCTA: the binding signal is 1.1 fold enrichment (6-mer frequency, TF over GST control).

Regarding ACTCGC, the binding signal is 1.08 fold enrichment (6-mer frequency, TF over GST control).

For the sequence TATCAA, the binding signal was 1.04 fold enrichment (6-mer frequency, TF over GST control).

As to AAGCAA, the binding signal was 1.12 fold enrichment (6-mer frequency, TF over GST control).

TGCGCG: the binding signal was 1.03 fold enrichment (6-mer frequency, TF over GST control).

GAAAAA: the binding signal was 1.09 fold enrichment (6-mer frequency, TF over GST control).

Consider CGATCA, for which the binding signal is 1.1 fold enrichment (6-mer frequency, TF over GST control).

Regarding GCGCCT, the binding signal was 1.1 fold enrichment (6-mer frequency, TF over GST control).

Regarding AACGCC, the binding signal is 1.06 fold enrichment (6-mer frequency, TF over GST control).

Consider ATCGTT, for which the binding signal was 1 fold enrichment (6-mer frequency, TF over GST control).

As to TAGTAA, the binding signal is 1.06 fold enrichment (6-mer frequency, TF over GST control).

AAGCCC: the binding signal was 1.1 fold enrichment (6-mer frequency, TF over GST control).

As to AGCCCC, the binding signal was 1.11 fold enrichment (6-mer frequency, TF over GST control).

With CACCAA, the binding signal is 1.1 fold enrichment (6-mer frequency, TF over GST control).

As to GCACTG, the binding signal is 1.12 fold enrichment (6-mer frequency, TF over GST control).

For the sequence CTGGCC, the binding signal was 1.06 fold enrichment (6-mer frequency, TF over GST control).

GCCGAT: the binding signal is 1.18 fold enrichment (6-mer frequency, TF over GST control).

With ATCGCA, the binding signal is 1.03 fold enrichment (6-mer frequency, TF over GST control).

In the case of CTATAG, the binding signal is 1.09 fold enrichment (6-mer frequency, TF over GST control).

In the case of GAATCT, the binding signal was 1.13 fold enrichment (6-mer frequency, TF over GST control).

TCTGGG: the binding signal is 1.09 fold enrichment (6-mer frequency, TF over GST control).

In the case of CCGAAG, the binding signal was 1.02 fold enrichment (6-mer frequency, TF over GST control).

As to TCTAGG, the binding signal was 1.12 fold enrichment (6-mer frequency, TF over GST control).

The record behind these values is PMC7862700, “An all-to-all approach to the identification of sequence-specific readers for epigenetic DNA modifications on cytosine”.
